Data published in ChEMBL document CHEMBL5606460, “ASAP - DENV-2 NS2B-NS3 protease fluorescence single point” (2024).
Out of some 2,000 compounds screened, about 110 (5.5%) showed an effect of 50% or more. The list comes from a sample in which strong results are over-represented; it also holds similar structures and randomly drawn compounds.

Molecular target: Genome polyprotein (dengue virus type 2) (UniProt P29990)
[1] = Thailand/16681/1984, Concentration 25.0 uM, Number of replicates 1.0

COc1ccc(S(=O)(=O)N2CCC(C(=O)Nc3nc4ccccc4s3)CC2)cc1
inhibition (Thailand/16681/1984, Concentration 49.5 uM, Number of replicates 2.0, Standard deviation 1.3648800018415175 %): 2.28%
inhibition (Thailand/16681/1984, Concentration 99.01 uM, Number of replicates 2.0, Standard deviation 0.35874487080545164 %): 4.97%
inhibition (Thailand/16681/1984, Concentration 198.0 uM, Number of replicates 2.0, Standard deviation 3.7738315130637563 %): 5.55%

COc1ccc(S(=O)(=O)n2nc(OC(=O)c3cccc(-c4ccccc4Cl)c3)cc2N)cc1
inhibition (Thailand/16681/1984, Concentration 49.5 uM, Number of replicates 2.0, Standard deviation 1.4490153953002987 %): 18.8%
inhibition (Thailand/16681/1984, Concentration 99.01 uM, Number of replicates 2.0, Standard deviation 0.6098804079928887 %): 22.4%
inhibition (Thailand/16681/1984, Concentration 198.0 uM, Number of replicates 2.0, Standard deviation 5.725656788050292 %): 25.3%

NC(=O)c1ccc(CNC(=O)c2ccc(OCc3ccccc3)cc2)cc1
inhibition (Thailand/16681/1984, Concentration 49.5 uM, Number of replicates 2.0, Standard deviation 3.419970703357444 %): -0.579%
inhibition (Thailand/16681/1984, Concentration 99.01 uM, Number of replicates 2.0, Standard deviation 3.9573061855257445 %): -0.365%
inhibition (Thailand/16681/1984, Concentration 198.0 uM, Number of replicates 2.0, Standard deviation 3.324054675683989 %): -1.19%

NC(=O)c1ccc(CNC(=O)NCc2ccc(OCc3ccccc3)cc2)cc1
inhibition (Thailand/16681/1984, Concentration 49.5 uM, Number of replicates 2.0, Standard deviation 0.6584955649548859 %): -0.275%
inhibition (Thailand/16681/1984, Concentration 99.01 uM, Number of replicates 2.0, Standard deviation 0.579227797958503 %): 0.348%
inhibition (Thailand/16681/1984, Concentration 198.0 uM, Number of replicates 2.0, Standard deviation 0.34476708449941224 %): -0.309%

C[C@@H](NCc1ccc(C(N)=O)cc1)c1ccc(OCc2ccccc2)cc1
inhibition (Thailand/16681/1984, Concentration 49.5 uM, Number of replicates 2.0, Standard deviation 1.6752456853530722 %): 0.14%
inhibition (Thailand/16681/1984, Concentration 99.01 uM, Number of replicates 2.0, Standard deviation 1.116678580733439 %): 0.358%
inhibition (Thailand/16681/1984, Concentration 198.0 uM, Number of replicates 2.0, Standard deviation 0.6068608391781741 %): -0.175%

CCCC[C@H](N)C(=O)N[C@@H](C(=O)NCc1ccc(C(N)=O)cc1)c1ccc(OCc2ccccc2)cc1
inhibition (Thailand/16681/1984, Concentration 49.5 uM, Number of replicates 2.0, Standard deviation 0.45534308736890416 %): -4.77%
inhibition (Thailand/16681/1984, Concentration 99.01 uM, Number of replicates 2.0, Standard deviation 0.9591594337975816 %): 6.09%
inhibition (Thailand/16681/1984, Concentration 198.0 uM, Number of replicates 2.0, Standard deviation 4.328590586700157 %): 82.3%

CCCC[C@H](N)C(=O)N[C@H](C(=O)NCc1ccc(C(N)=O)cc1)c1ccc(OCc2ccccc2)cc1
inhibition (Thailand/16681/1984, Concentration 49.5 uM, Number of replicates 2.0, Standard deviation 0.2650581585371317 %): -6.18%
inhibition (Thailand/16681/1984, Concentration 99.01 uM, Number of replicates 2.0, Standard deviation 5.609533791033077 %): 63.5%
inhibition (Thailand/16681/1984, Concentration 198.0 uM, Number of replicates 2.0, Standard deviation 0.01804559465842439 %): 99.8%

CCCCCC(=O)N[C@H](C(=O)Nc1ccc(C(N)=O)cc1)c1ccc(OCc2ccccc2)cc1
inhibition (Thailand/16681/1984, Concentration 49.5 uM, Number of replicates 2.0, Standard deviation 0.6010644427830669 %): 0.424%
inhibition (Thailand/16681/1984, Concentration 99.01 uM, Number of replicates 2.0, Standard deviation 0.8411278167455505 %): 0.131%
inhibition (Thailand/16681/1984, Concentration 198.0 uM, Number of replicates 2.0, Standard deviation 0.2400633914962311 %): -0.732%

COc1ccccc1C1CCN(C(=O)C2CCN(c3ccc(C=O)cc3)CC2)CC1
inhibition [1]: 12.3%

CN(C)Cc1ccc(C(=O)Nc2cc(Cl)cc(C(=O)NC(C)(C)CO)c2)[nH]1
inhibition (Thailand/16681/1984, Concentration 49.5 uM, Number of replicates 2.0, Standard deviation 0.5051399787428742 %): 0.205%
inhibition (Thailand/16681/1984, Concentration 99.01 uM, Number of replicates 2.0, Standard deviation 1.5521383022614499 %): 0.663%
inhibition (Thailand/16681/1984, Concentration 198.0 uM, Number of replicates 2.0, Standard deviation 0.5964116239079592 %): 5.64%

CCN(Cc1cc(Br)ccc1F)C(=O)C1CCN(c2ccc(C=O)cc2)CC1
inhibition [1]: 15.9%

Cc1cc(N)c2c(Cl)ccc(Cl)c2n1
inhibition (Thailand/16681/1984, Concentration 49.95 uM, Number of replicates 2.0, Standard deviation 8.427681720895945 %): -5.26%
inhibition (Thailand/16681/1984, Concentration 99.9 uM, Number of replicates 2.0, Standard deviation 7.565581927359314 %): -3.92%

Cc1cc(Cl)c2cccc(N)c2n1
inhibition (Thailand/16681/1984, Concentration 49.95 uM, Number of replicates 2.0, Standard deviation 0.6589137143756747 %): 13.5%
inhibition (Thailand/16681/1984, Concentration 99.9 uM, Number of replicates 2.0, Standard deviation 0.20071745394997703 %): 27.6%

Cc1cc(Cl)c2c(N)ccc(C)c2n1
inhibition (Thailand/16681/1984, Concentration 49.95 uM, Number of replicates 2.0, Standard deviation 5.268842944255752 %): 34.7%
inhibition (Thailand/16681/1984, Concentration 99.9 uM, Number of replicates 2.0, Standard deviation 0.5758298004935433 %): 94.7%

Cc1cc(CO)c2cccc(Cc3cccc(NC(=O)c4cnn(Cc5c(C)noc5C)c4)c3)c2n1
inhibition (Thailand/16681/1984, Concentration 49.95 uM, Number of replicates 2.0, Standard deviation 1.4870028556253494 %): -3.7%
inhibition (Thailand/16681/1984, Concentration 99.9 uM, Number of replicates 2.0, Standard deviation 1.816697484259061 %): -0.8%

O=C(O)c1cccc(NC(=O)c2cccc(OCc3c(Cl)cccc3Cl)c2)c1
inhibition (Thailand/16681/1984, Concentration 49.5 uM, Number of replicates 2.0, Standard deviation 0.517131041635451 %): 14.9%
inhibition (Thailand/16681/1984, Concentration 99.01 uM, Number of replicates 2.0, Standard deviation 0.3657402361338958 %): 47.1%
inhibition (Thailand/16681/1984, Concentration 198.0 uM, Number of replicates 2.0, Standard deviation 0.23203020217005468 %): 92.1%

O=C(Nc1cccc(O)c1)c1cccc(OCc2c(Cl)cccc2Cl)c1
inhibition (Thailand/16681/1984, Concentration 49.5 uM, Number of replicates 2.0, Standard deviation 2.2599777431890864 %): 6.58%
inhibition (Thailand/16681/1984, Concentration 99.01 uM, Number of replicates 2.0, Standard deviation 0.8121141369648937 %): 8.41%
inhibition (Thailand/16681/1984, Concentration 198.0 uM, Number of replicates 2.0, Standard deviation 0.4931997238761773 %): 11.9%

O=C(Nc1ccc(O)cc1)c1cccc(OCc2c(Cl)cccc2Cl)c1
inhibition (Thailand/16681/1984, Concentration 49.5 uM, Number of replicates 2.0, Standard deviation 0.38856258601515087 %): 5.85%
inhibition (Thailand/16681/1984, Concentration 99.01 uM, Number of replicates 2.0, Standard deviation 1.1651546847054868 %): 9.28%
inhibition (Thailand/16681/1984, Concentration 198.0 uM, Number of replicates 2.0, Standard deviation 0.8272279968409002 %): 12.6%

Cc1cc(CO)c2cccc(Cc3cccc(NC(=O)[C@@H]4CC(=O)CCN4)c3)c2n1
inhibition (Thailand/16681/1984, Concentration 49.95 uM, Number of replicates 2.0, Standard deviation 0.827370284601473 %): 15.8%
inhibition (Thailand/16681/1984, Concentration 99.9 uM, Number of replicates 2.0, Standard deviation 0.7401310286309556 %): 32.9%

NCc1cccc(NC(=O)[C@@H](NC(=O)OCc2ccccc2)c2ccc(OCc3ccccc3)cc2)c1
inhibition (Thailand/16681/1984, Concentration 49.5 uM, Number of replicates 2.0, Standard deviation 0.05193031216203084 %): 99.8%
inhibition (Thailand/16681/1984, Concentration 99.01 uM, Number of replicates 2.0, Standard deviation 0.07343936624368645 %): 99.8%
inhibition (Thailand/16681/1984, Concentration 198.0 uM, Number of replicates 2.0, Standard deviation 0.025182910572653226 %): 99.6%

CCCCCC(=O)N[C@H](C(=O)NCc1ccc(NC(=N)N)cc1)c1ccc(OCc2ccccc2)cc1
inhibition (Thailand/16681/1984, Concentration 49.5 uM, Number of replicates 2.0, Standard deviation 0.35669280924008506 %): 0.374%
inhibition (Thailand/16681/1984, Concentration 99.01 uM, Number of replicates 2.0, Standard deviation 0.1951319007042223 %): 2.1%
inhibition (Thailand/16681/1984, Concentration 198.0 uM, Number of replicates 2.0, Standard deviation 2.320076788942105 %): 11.9%

NCc1cccc(NC(=O)[C@@H](NC(=O)OCc2ccccc2)c2ccc(F)cc2)c1
inhibition (Thailand/16681/1984, Concentration 49.5 uM, Number of replicates 2.0, Standard deviation 2.4011437232418986 %): -4.62%
inhibition (Thailand/16681/1984, Concentration 99.01 uM, Number of replicates 2.0, Standard deviation 1.9050608177527883 %): -3.96%
inhibition (Thailand/16681/1984, Concentration 198.0 uM, Number of replicates 2.0, Standard deviation 2.2061626239616485 %): -3.52%

NCc1cccc(NC(=O)Cc2ccc(OCc3ccccc3)cc2)c1
inhibition (Thailand/16681/1984, Concentration 49.5 uM, Number of replicates 2.0, Standard deviation 0.3616312555788717 %): -3.09%
inhibition (Thailand/16681/1984, Concentration 99.01 uM, Number of replicates 2.0, Standard deviation 0.27421312838327405 %): -2.89%
inhibition (Thailand/16681/1984, Concentration 198.0 uM, Number of replicates 2.0, Standard deviation 0.0354621897496722 %): -1.31%
